# Among all 150,000 compounds or so, about 540 (0.36%) showed an effect of 50% or more. What follows is part of a selection rich in strong results, with near analogues and random picks from the rest.
# Test system: Plasmodium falciparum
# Test: Primary screen in NF54 nanoGlo assay, in single point, at 2uM, 72h; a lower Z score goes with more inhibition
# Assay type: functional, Erythrocyte
# Details: timepoint 72 hour
Structure (SMILES),% Inhibition [%],Z score
Cc1nc(CC(=O)Nc2cc(C3CC3)nn2-c2ccccc2)cs1,38,-0.78
Nc1ccc(C2(c3ccc(N)cc3)c3ccccc3C(=O)c3ccccc32)cc1,18,-2.61
CC1([C@@](O)(C#CC[N+]2(C)CCCCC2)c2ccccc2)CCCC1,60,-9.64
CCS(=O)(=O)CCNC(=O)c1ccnc(C(C)C)n1,-4,0.73
Oc1cc(CC[C@H]2CCCCN2)cc(-c2cnc3ccccc3n2)c1,59,-7.37
Cc1cccc(OCC(O)CNC2C3CCCOC3C2(C)C)c1 (centres undefined),-10,0.93
c1ccc(-c2nc(NC3CCCC3)c3oc(-c4ccccc4)nc3n2)cc1,-7,0.89
CC1(C)CC(C)(C)c2ccccc2CN1,3,-0.41
O=C(CC(F)(F)F)N1CCC[C@H](Oc2ncccn2)C1,14,-1.95
COc1ccc(C2=CN(CC(=O)c3ccc(Cl)cc3)C3=CCCCCN23)cc1,37,-3.83
CCOC(=O)N1CC[C@H](NC2(c3cc(F)ccc3F)CC2)C1,-9,1.36
O=C(Cc1ccc(N(Cc2cccc(F)c2)C(=O)C2CCCC2)cc1)NCCN1CCCC1,25,-2.85
CCCN1CCN(CCCNC(=O)c2cc3cc(S(=O)(=O)N(C)C)ccc3n2CC)CC1,-15,2.13
CCc1cccc(Nc2nc3ccncc3n(C(C)C)c2=O)c1,1,-0.13
COc1ccc(CC(=O)Nc2cc(C3CC3)nn2-c2nc(C)cc(=O)[nH]2)cc1,0,-0.01
Nc1ncnc(NCCc2ccccc2)n1,2,-0.24
CCn1cc(-c2nc(-c3ccccc3C)no2)c(=O)c2cc(F)c(N3CCOCC3)cc21,40,-3.29
CCCCN(CC)CCNC(=O)C1CCN(C2=NS(=O)(=O)C(c3ccc(OC)cc3)=C2C)CC1,57,-3.61
Cc1cccc(N2CCN(C(=O)c3cn4c(n3)COCC4)CC2)c1C,-8,1.36
CN(C)c1ccc(C(=O)Nc2ccccc2-c2cn3c(n2)CCCC3)nn1,-10,1.93
Cc1cccc(N2CCO[C@@H](CF)C2)n1,5,-0.46

Structure (SMILES),% Inhibition [%],Z score
Cc1noc(C)c1CN1C(=O)NC2(CCCCC2)C1=O,-2,0.32
Cc1c(F)cccc1NC(=O)N1CCN(C2=CC3=N[C@@H](C)CN3C=N2)CC1,57,-7.99
COc1ccc2[nH]c3c(c2c1)CCN(C(=O)c1ccc(C)c(C)c1)[C@H]3COCc1ccccc1,0,0.02
O=C(CC1CCCCC1)NCC1CCN(c2cc(-c3cccnc3)n[nH]2)CC1,-17,1.71
CCCCN1C(=O)c2ccccc2N2C(=O)CC[C@@]12C(=O)Nc1nccs1,25,-2.95
Clc1ccc(Cn2cc(CNCCCn3ccnc3)c3ccccc32)c(Cl)c1,98,-10.9
CC(=O)c1cccc(NC(=O)N2CCCCCCC2)c1,2,-0.33
Cc1cc(C(=O)N[C@@H](C)c2nc(-c3cccnc3)cs2)cc(O)n1,51,-3.53
Cc1ccc(S(=O)(=O)NCCn2c3ccccc3c3c(C)cc(C)nc32)cc1,-5,0.73
c1cc(-c2nc3ccccc3o2)cc(-c2nc3ccccc3o2)c1,-13,2.52
CCN1CCN([C@H]2CCN(c3ccnc4c(F)cc(Cl)cc34)C2)CC1,11,-1.82
CC12CN(S(=O)(=O)c3ccc4c(c3)OCCO4)C3(C(=O)OCc4ccccc4)CC1CCC23C (centres undefined),70,-8.79
c1ccc2c(-c3cc4c(c(O[C@H]5CCOC5)c3)OCCNC4)csc2c1,-8,1.61
Fc1ccc(-c2nc3c(cnn3C3CCCC3)[nH]2)cc1,-6,0.81
CN(Cc1ccc2cc(O)ccc2c1)C[C@H]1CCCCO1,8,-0.87
O=C(C[C@H](n1cccn1)C(F)(F)F)N1CCN(C2CC2)c2ccc(Cl)cc21,-2,0.26
Cc1ccc([C@H]2C(=O)N(C3CCC(C)CC3)CC(=O)N2C2CCCCCCC2)cc1 (some centres undefined),-6,0.82
CC(=O)Nc1ccc(-c2cc(-c3ccccc3)nc(-c3ccccc3)n2)cc1,-14,2.76
Cc1nc2c(c(NC(=O)Cc3ccccc3)nn2C)c(C)c1Cl,-8,0.76
CC(C)CNC(=O)c1[nH]cnc1C(=O)N1CCC(Cc2ccccc2)CC1,31,-3.65
CNc1nc(NCc2ccccc2)nc2ccccc12,81,-8.4
